# TrxR1 substrate: qHTS Assay for Substrates of Mammalian Selenoprotein Thioredoxin Reductase 1 (TrxR1): qHTS | Potency, µM (titrated, usually from 114 µM), without a hit: at the top dose activity change, negative = substrate turnover | AID 588456, 2011 | 0.01% of 390,000 active | purified TrxR1 substrate turnover, NADPH consumption readout | Thioredoxin reductase 1, cytoplasmic (Rattus norvegicus), O89049; note: potency is the fitted concentration of half-maximal effect; nearly all actives have a fitted effect of over 50% in size
# Target sequence (O89049 whole entry, looked up): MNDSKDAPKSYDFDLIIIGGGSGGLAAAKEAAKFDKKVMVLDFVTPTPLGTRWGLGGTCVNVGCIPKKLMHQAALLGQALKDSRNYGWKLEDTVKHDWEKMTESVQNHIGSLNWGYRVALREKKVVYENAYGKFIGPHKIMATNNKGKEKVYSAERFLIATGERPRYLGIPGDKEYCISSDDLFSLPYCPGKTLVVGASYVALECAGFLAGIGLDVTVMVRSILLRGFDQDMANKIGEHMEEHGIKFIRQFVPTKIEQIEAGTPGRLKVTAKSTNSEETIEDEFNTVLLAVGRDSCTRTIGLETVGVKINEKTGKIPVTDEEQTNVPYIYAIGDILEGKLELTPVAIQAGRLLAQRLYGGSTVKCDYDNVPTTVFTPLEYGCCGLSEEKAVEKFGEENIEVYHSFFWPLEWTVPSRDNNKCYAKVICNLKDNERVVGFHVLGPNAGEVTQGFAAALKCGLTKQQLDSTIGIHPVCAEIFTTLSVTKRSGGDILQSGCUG
#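 Rat TrxR1, dispensed at 90 nM, was prereduced with 400 uM NADPH (final) for 5 min at ~22 deg C, then incubated with compound 15 min before 400 uM selenite. A first-read NADPH fluorescence drop versus no-compound background flagged substrates.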
# GALK inh: qHTS Assay for Inhibitors of Human Galactokinase (GALK) | P51570 | Purified GALK, Kinase-Glo residual ATP luminescence | Potency, µM (highest dose often 57.5 µM), for the others: top-dose activity change, negative = inhibition, actives largely listed as inhibitors | 0.007% of 270,000 active | AID 1868, 2009; note: potency is the fitted concentration of half-maximal effect
#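 Luminescence from leftover ATP (Ultra-Glo luciferase/luciferin) served as read-out after a 1 h room-temperature reaction of 5 nM GALK with 35 uM ATP and 100 uM galactose.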
# TrxR1 inh: qHTS Assay for Inhibitors of Mammalian Selenoprotein Thioredoxin Reductase 1 (TrxR1): qHTS | Thioredoxin reductase 1, cytoplasmic (Rattus norvegicus), O89049 | recombinant rTrxR1, NADPH fluorescence consumption, selenite substrate | Potency, µM (top dose mostly 114 µM), for the others: at the top dose activity change, negative = inhibition, actives largely listed as inhibitors | 1% of 390,000 active; note: potency is the fitted concentration of half-maximal effect; nearly all actives have a fitted effect of over 65% in size
#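 Rat TrxR1 (90 nM in the dispensed reagent) was pre-reduced with 400 uM NADPH for 5 min at room temperature, then incubated with compound for 15 min. After 400 uM selenite was added, NADPH fluorescence (Ex 340/Em 450 nm) was followed for 8 min.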
# Eya2 phos inh: qHTS Assay for Inhibitors of the Phosphatase Activity of Eya2; AID 488837, 2010; recombinant Eya2, OMFP fluorescence dephosphorylation (OMFP is methylfluorescein phosphate); Protein phosphatase EYA2 (Homo sapiens), O00167; Potency, µM (series often up to 76.9 µM), for the others: top-dose activity, negative = inhibition, usual class: inhibitors; 0.006% of 330,000 active; note: potency is the fitted concentration of half-maximal effect
#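 Eya2 protein (added as 0.2 uM solution) was preincubated with compound for 10 min at ambient temperature in 50 mM HEPES pH 7.5, 50 mM NaCl, 5 uM MgCl2, 0.05% BSA, 1 mM DTT. OMFP (added at 50 uM) then reacted 10 min; fluorescence read at 485/525 nm.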
# CtBP-E1A blk: qHTS Assay for Inhibitors of the CtBP/E1A Interaction | CtBP / adenovirus E1A interaction (AlphaScreen) | AlphaScreen GST-E1A/His-CtBP binding, 1536-well; active compounds read low | activity change, % (test concentration not listed) | 0.49% of 340,000 active | AID 651724, 2012; in the data active = activity change below about -65%; inconclusive = mostly about -30% to -63%
#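 Homogeneous bead-based format: GST-tagged E1A captured on glutathione donor beads, His-tagged CtBP on nickel acceptor beads; compounds precede bead addition by 2 h at 37 °C.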
# Six1-Eya2 inh: qHTS Assay for Inhibitors of the Six1/Eya2 Interaction. Homeobox protein SIX1 (Homo sapiens) + Protein phosphatase EYA2 (Homo sapiens), …. AlphaScreen GST-Six1/His-Eya2 binding, biochemical; active compounds read low. activity change, % (test concentration not listed). 0.56% of 360,000 active; in the data active = activity change below about -65%; inconclusive = mostly about -30% to -63%
#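 AlphaScreen luminescence read after one hour at 37 °C in darkness. Pin-transferred compounds met GST-Six1 and His-Eya2 protein (5X stock 250 nM/500 nM) plus glutathione donor and Ni-chelate acceptor beads (5X, 50 ug/mL).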
# * marks the source's active call; other numbers are inactive results; ? = inconclusive; . = no result given; [ ] = dose if it differs, or a comment. Most compounds without a hit are left out; they make up all but 1.5% or so of the library. Unless noted, calls come from the whole dose curve; as a rule, active = well fitted curve in the direction sought with a large enough effect; inconclusive = small, poorly fitted or top-dose-only effect, or another doubt; inactive = no such curve, though single readings can be large; an effect the other way counts as inactive or inconclusive. % is set by controls: 0 for no effect and ±100 for the full control effect.
SMILES,TrxR1 substrate,GALK inh,TrxR1 inh,Eya2 phos inh,CtBP-E1A blk,Six1-Eya2 inh
Cc1ccc(NC(=O)c2c(C)nn(-c3ccccc3)c2-n2cccc2)c(Cl)c1,-8%,.,-12%,.,.,.
CCOc1ccc2[nH]c(=O)c(C(c3nnnn3Cc3ccco3)N3CCN(C)CC3)cc2c1 (stereo not given),22%[57.1 µM],1µM*,4%[57.1 µM],-23%,-7,-1
Cc1ccnc(SCc2cc(=O)c(OC(=O)c3ccc(S(=O)(=O)N4CCCC4)cc3)co2)n1,3%,2%,28µM*,-5%,1,-15
FC(F)(F)C1=Nc2cccc3cccc(c23)N1,-4%,.,40µM*,-12%,-2,?
C[C@H](NC(=O)c1ccc(Cl)cc1)C(=O)OCn1nnc2ccccc2c1=O,0%,.,1%,-30%,-1,6
CC(C)Cn1cnc2c(Sc3c([N+](=O)[O-])ncn3C)nc(N)nc21,-8%,.,2µM*,.,-1,-2
COc1ccccc1NS(=O)(=O)c1cn(C)c(C)n1,10%[57.1 µM],.,32%[57.1 µM],.,.,.
Cc1cccc(N2CCN(C(=O)CCCn3ncn4c(cc5occc54)c3=O)CC2)c1C,3%,.,8%,.,.,.
CC(C)c1nn2c(=O)cc(COC(=O)CNC(=O)c3ccccc3Cl)nc2s1,-2%[57.1 µM],.,4%[57.1 µM],.,.,.
Cc1ccc2c(=O)cc(C(=O)Nc3ccc(S(=O)(=O)Nc4onc(C)c4C)cc3)oc2c1C,-2%,.,10%,.,.,.
CC(=O)Nc1sc(N)nc1-c1ccccc1,1%,1%,9%,13%,4,6
Cc1ccc(/C=C/S(=O)(=O)NCC(=O)OCC(=O)Nc2c(F)cccc2F)cc1,-3%,.,32µM*,-2%,-3,4
COc1ccc(N2C(=O)C(Cl)=C(Nc3ccc(OC)cc3OC)C2=O)cc1,4%[57.1 µM],0%,5%[57.1 µM],-12%,3,-1
O=C(O)/C=C/C(=O)NNC(=O)c1cc(-c2ccccc2)n[nH]1,10%,-3%,6.3µM*,-1%,0,-24
O=C1CC(Nc2ccccc2)C(=O)N1c1ccc(N2CCOCC2)cc1 (stereo not given),3%,0%,-1%,-8%,-1,1
Clc1ccccc1-c1nnc(COc2ccccc2)o1,-2%,.,5%,.,.,.
O=C(Cc1ccc(Cl)cc1)Oc1cccc2cccnc12,-3%,.,-5%,-4%,-83*,-91*
CCNC(=S)NNC(=O)c1ccccn1,-2%,.,-18%,6%,-96*,-95*
Cc1ccc(-c2ccc(=O)n(CCC(=O)NCCc3ccccc3)n2)cc1,0%[57.1 µM],.,8%[57.1 µM],.,.,.
Cc1cc(C)c(NC(=O)C(=O)NCCc2csc(-c3ccc(F)cc3)n2)c(C)c1,-2%[57.1 µM],.,24%[57.1 µM],.,.,.
CC(C)N(C(=O)c1cc2c(Cl)nc3ccccc3c2s1)C1CCCCC1,-6%,.,5%,.,.,.
COc1cc(/C=N\NC(=O)c2sc(N)nc2C)cc(OC)c1OC,-7%,-2%,-3%,-14%,-84*,-82*
CC(C)Oc1ccc(C(=O)CCN2CCOCC2)cc1,5%,.,3.5µM*,.,-4,9
N#C/C(=C/c1ccc(N2CCCCCC2)o1)c1ccc(Cl)cc1,-8%,0%,8.9µM*,7%,-6,-9
COc1cccc2c1cc1c(=O)n(CC(=O)N3CCN(c4ccccc4F)CC3)nc(C)n12,28%,.,43%,.,.,.
SMILES,TrxR1 substrate,GALK inh,TrxR1 inh,Eya2 phos inh,CtBP-E1A blk,Six1-Eya2 inh
COc1cc2c(cc1OC)-c1cc(Nc3ccc(C)cc3)nc(=O)n1CC2,-6%,3%,-9%,0%,.,?
Cc1cc(C)nc(N/N=C/c2cc(Br)ccc2O)n1,-2%,3%,0%,3%,-81*,?
O=C1c2cc(S(=O)(=O)NCCO)ccc2-c2ccc(S(=O)(=O)NCCO)cc21,6%[57.1 µM],-1%,13%[11.4 µM],0%,4,-2
CC1(C)CC(=O)C=C(OC(=O)c2ccc(Cl)cc2)C1,8%[57.1 µM],-2%,4.5µM*,0%,7,7
Cc1cccc(Cn2c(=O)n3nc(-c4ccccc4)nc3c3ccccc32)c1,10%,.,21%,.,.,.
Cc1ccc(/C=C/C(=O)Nc2cccnc2)o1,4%[57.1 µM],4%,32µM*,4%,-18,-12
COc1cccc(C2CC(=O)Nc3c2c(=O)[nH]c2nc4ccccc4n32)c1 (stereo not given),-4%,.,11%[11.4 µM],.,.,.
Cc1cc(=O)[nH]c2c(N=Nc3ccc(O)cc3)c(N)nn12,-16%,6%,-11%,-7%,.,-77*
COc1cc(OC)c(NC(=O)c2c(C)nn(-c3ccc(C)cc3)c2-n2cccc2)cc1Cl,-7%,.,-7%,.,.,.
Cc1[nH]c2ccccc2c1C1C(c2ccccc2)=NN=C(C(C)C)N1O (stereo not given),-9%,0%,45µM*,-8%,2,-2
COc1cccc(/C=N/NC(=O)c2cc3c(OC)ccc(OC)c3[nH]2)c1O,0%[57.1 µM],0%,5%[57.1 µM],4%,.,-68*
COc1ccc(C2(CNC(=O)/C=C/c3ccco3)CCCC2)cc1OC,5%,2%,3.5µM*,9%,8,-7
O=C(NCc1ccccn1)c1ccc(=O)oc1,-16%,8%,-25%,-6%,-79*,-87*
CCCCNC(=O)CCCn1c(=O)c2ccccc2n(Cc2ccc(Cl)cc2)c1=O,11%,.,11%,.,.,.
COc1ccc(CCNC(=O)CN2C(=O)COc3ccc(S(=O)(=O)N4CCCCCC4)cc32)cc1OC,3%,.,3%,.,.,.
Cc1cc(C)c2c(c1)NC(C(=O)O)C1CC=CC21 (stereo not given),2%,7%,4µM*,-7%,?,?
COc1ccc(NC(=O)CN(c2ccc(C)cc2)S(=O)(=O)c2cccs2)cc1,10%,.,27%,.,.,.
NS(=O)(=O)c1ccc(N=Nc2ccc(O)c3ncccc23)cc1,0%[57.1 µM],10%,13%[2.29 µM],-14%,.,-97*
CC(C)N(Cc1ccccc1)S(=O)(=O)c1ccc(N2CCCCS2(=O)=O)cc1,-1%[57.1 µM],.,1%[57.1 µM],.,.,.
Cc1cc(S(=O)(=O)N2CCCC2)ccc1OCC(=O)NCc1ccco1,10%,-1%,10µM*,-6%,10,-4
